# Positions count from the first letter of the chain named.
# Legend:
# Experiment in all cases: PBM; 200 nM protein, PBS
# Details in all cases: dsDNA, one strand shown
# HOXB4 [1] = target: HOXB4 (Homo sapiens, UniProt P17483 148-234)
# VENTX [2] = target: T1, VENTX (Homo sapiens, UniProt O95231 78-163, R121Q)
# T1 sequence: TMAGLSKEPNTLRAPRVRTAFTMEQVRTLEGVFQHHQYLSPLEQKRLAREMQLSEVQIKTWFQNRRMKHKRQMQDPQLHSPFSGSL
# VENTX [3] = target: T2, VENTX (Homo sapiens, UniProt O95231 78-163)
# T2 sequence: T1 sequence with Q44R
# VENTX [4] = target: T3, VENTX (Homo sapiens, UniProt O95231 78-163, Y115F)
# T3 sequence: T1 sequence with Y38F, Q44R
# HOXA2 [5] = target: HOXA2 (Homo sapiens, UniProt O43364 129-215, R185T)
# Chain of HOXA2 (Homo sapiens, UniProt O43364 129-215, R185T) (O43364 129-215 R185T): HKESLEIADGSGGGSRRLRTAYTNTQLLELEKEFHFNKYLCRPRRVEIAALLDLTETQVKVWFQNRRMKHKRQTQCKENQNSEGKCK
# HOXA4 [6] = target: HOXA4 (Homo sapiens, UniProt Q00056 201-287, R217L)
# Chain of HOXA4 (Homo sapiens, UniProt Q00056 201-287, R217L) (Q00056 201-287 R217L): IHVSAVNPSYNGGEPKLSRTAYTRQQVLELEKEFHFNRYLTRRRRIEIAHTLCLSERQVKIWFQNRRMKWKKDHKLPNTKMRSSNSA
# HOXB4 [7] = target: HOXB4 (Homo sapiens, UniProt P17483 148-234, V174I)
# Chain of HOXB4 (Homo sapiens, UniProt P17483 148-234, V174I) (P17483 148-234 V174I): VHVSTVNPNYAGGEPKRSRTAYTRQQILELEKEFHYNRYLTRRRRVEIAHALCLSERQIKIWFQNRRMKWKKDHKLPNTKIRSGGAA
# HOXA2 [8] = target: HOXA2 (Homo sapiens, UniProt O43364 129-215, R185K)
# Chain of HOXA2 (Homo sapiens, UniProt O43364 129-215, R185K) (O43364 129-215 R185K): as the sequence (O43364 129-215 R185T) above, with T57K counted along it
# PAX4 [9] = target: T4, PAX4 (Homo sapiens, UniProt O43316 9-242, F177Y)
# T4 sequence: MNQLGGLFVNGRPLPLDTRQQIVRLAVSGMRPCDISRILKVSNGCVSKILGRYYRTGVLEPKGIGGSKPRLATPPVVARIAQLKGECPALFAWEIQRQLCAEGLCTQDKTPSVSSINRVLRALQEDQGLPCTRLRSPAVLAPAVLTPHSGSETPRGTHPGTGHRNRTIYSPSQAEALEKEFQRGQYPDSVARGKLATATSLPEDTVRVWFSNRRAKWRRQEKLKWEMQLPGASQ
# HOXA4 [10] = target: HOXA4 (Homo sapiens, UniProt Q00056 201-287, W262F)
# Chain of HOXA4 (Homo sapiens, UniProt Q00056 201-287, W262F) (Q00056 201-287 W262F): as the sequence (Q00056 201-287 R217L) above, with L17R, W62F counted along it
# HOXB9 [11] = target: HOXB9 (Homo sapiens, UniProt P17482 171-250, T197M)
# Chain of HOXB9 (Homo sapiens, UniProt P17482 171-250, T197M) (P17482 171-250 T197M): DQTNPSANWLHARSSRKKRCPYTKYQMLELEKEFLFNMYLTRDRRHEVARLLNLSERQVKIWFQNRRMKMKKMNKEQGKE
# HOXC9 [12] = target: HOXC9 (Homo sapiens, UniProt P31274 178-260, K195R)
# Chain of HOXC9 (Homo sapiens, UniProt P31274 178-260, K195R) (P31274 178-260 K195R): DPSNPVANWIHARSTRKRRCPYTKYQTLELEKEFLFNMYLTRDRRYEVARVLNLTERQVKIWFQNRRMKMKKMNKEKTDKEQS
# HOXA7 [13] = target: HOXA7 (Homo sapiens, UniProt P31268 116-202)
# Chain of HOXA7 (Homo sapiens, UniProt P31268 116-202) (P31268 116-202): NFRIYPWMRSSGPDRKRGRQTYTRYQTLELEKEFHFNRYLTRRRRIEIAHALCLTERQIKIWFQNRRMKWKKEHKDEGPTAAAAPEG
# PAX4 [14] = target: T5, PAX4 (Homo sapiens, UniProt O43316 9-242, R200K)
# T5 sequence: T4 sequence with Y169F, R192K
# HOXB6 [15] = target: HOXB6 (Homo sapiens, UniProt P17509 132-218, K202E)
# Chain of HOXB6 (Homo sapiens, UniProt P17509 132-218, K202E) (P17509 132-218 K202E): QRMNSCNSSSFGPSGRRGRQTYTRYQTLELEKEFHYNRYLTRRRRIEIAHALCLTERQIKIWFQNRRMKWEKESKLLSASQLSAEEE
# ALX3 [16] = target: ALX3 (Homo sapiens, UniProt O95076 139-225, N203Q)
# Chain of ALX3 (Homo sapiens, UniProt O95076 139-225, N203Q) (O95076 139-225 N203Q): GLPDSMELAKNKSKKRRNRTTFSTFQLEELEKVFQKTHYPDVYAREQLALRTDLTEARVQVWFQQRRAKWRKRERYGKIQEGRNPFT
# HOXD13 [17] = target: HOXD13 (Homo sapiens, UniProt P35453 263-343, T313R)
# Chain of HOXD13 (Homo sapiens, UniProt P35453 263-343, T313R) (P35453 263-343 T313R): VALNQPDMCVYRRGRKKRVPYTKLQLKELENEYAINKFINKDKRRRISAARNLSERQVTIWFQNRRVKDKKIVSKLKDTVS
# PAX4 [18] = target: T6, PAX4 (Homo sapiens, UniProt O43316 9-242, R200Q)
# T6 sequence: T4 sequence with Y169F, R192Q
# HOXC9 [19] = target: HOXC9 (Homo sapiens, UniProt P31274 178-260, R193K)
# Chain of HOXC9 (Homo sapiens, UniProt P31274 178-260, R193K) (P31274 178-260 R193K): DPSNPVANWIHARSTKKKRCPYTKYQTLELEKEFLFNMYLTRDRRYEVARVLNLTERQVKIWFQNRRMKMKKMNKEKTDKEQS
# HOXD13 [20] = target: HOXD13 (Homo sapiens, UniProt P35453 263-343)
# Chain of HOXD13 (Homo sapiens, UniProt P35453 263-343) (P35453 263-343): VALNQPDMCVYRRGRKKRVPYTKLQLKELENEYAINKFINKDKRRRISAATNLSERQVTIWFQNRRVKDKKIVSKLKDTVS
# HOXD13 [21] = target: HOXD13 (Homo sapiens, UniProt P35453 263-343, T313A)
# Chain of HOXD13 (Homo sapiens, UniProt P35453 263-343, T313A) (P35453 263-343 T313A): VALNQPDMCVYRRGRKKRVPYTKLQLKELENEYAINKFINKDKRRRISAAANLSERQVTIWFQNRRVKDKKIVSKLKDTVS
# HOXC9 [22] = target: HOXC9 (Homo sapiens, UniProt P31274 178-260, R222W)
# Chain of HOXC9 (Homo sapiens, UniProt P31274 178-260, R222W) (P31274 178-260 R222W): as the sequence (P31274 178-260 R193K) above, with K16R, R45W counted along it
# ALX3 [23] = target: ALX3 (Homo sapiens, UniProt O95076 139-225, L168V)
# Chain of ALX3 (Homo sapiens, UniProt O95076 139-225, L168V) (O95076 139-225 L168V): as the sequence (O95076 139-225 N203Q) above, with L30V, Q65N counted along it
# HESX1 = HESX1 (Homo sapiens, UniProt Q9UBX0 95-180, F115L)
# Chain of HESX1 (Q9UBX0 95-180 F115L): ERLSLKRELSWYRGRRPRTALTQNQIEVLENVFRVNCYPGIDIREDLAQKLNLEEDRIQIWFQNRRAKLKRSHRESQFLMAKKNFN
# PAX4 [24] = target: T7, PAX4 (Homo sapiens, UniProt O43316 9-242, R227W)
# T7 sequence: T4 sequence with Y169F, R219W
# HOXA7 [25] = target: HOXA7 (Homo sapiens, UniProt P31268 116-202, W177C)
# Chain of HOXA7 (Homo sapiens, UniProt P31268 116-202, W177C) (P31268 116-202 W177C): as the sequence (P31268 116-202) above, with W62C counted along it
# ALX3 [26] = target: ALX3 (Homo sapiens, UniProt O95076 139-225, N203S)
# Chain of ALX3 (Homo sapiens, UniProt O95076 139-225, N203S) (O95076 139-225 N203S): as the sequence (O95076 139-225 N203Q) above, with Q65S counted along it
# HOXB6 [27] = target: HOXB6 (Homo sapiens, UniProt P17509 132-218)
# Chain of HOXB6 (Homo sapiens, UniProt P17509 132-218) (P17509 132-218): as the sequence (P17509 132-218 K202E) above, with E71K counted along it
# HOXB9 [28] = target: HOXB9 (Homo sapiens, UniProt P17482 171-250)
# Chain of HOXB9 (Homo sapiens, UniProt P17482 171-250) (P17482 171-250): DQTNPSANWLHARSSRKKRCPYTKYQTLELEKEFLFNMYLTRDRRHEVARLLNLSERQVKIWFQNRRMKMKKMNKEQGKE
# HOXB9 [29] = target: HOXB9 (Homo sapiens, UniProt P17482 171-250, R186Q)
# Chain of HOXB9 (Homo sapiens, UniProt P17482 171-250, R186Q) (P17482 171-250 R186Q): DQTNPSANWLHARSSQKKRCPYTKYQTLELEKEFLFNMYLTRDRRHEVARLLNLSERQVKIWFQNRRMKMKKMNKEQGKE
# Chain of HOXB4 (Homo sapiens, UniProt P17483 148-234) (P17483 148-234): as the sequence (P17483 148-234 V174I) above, with I27V counted along it
sequence,measurement,setting,value
ATCGATTA,binding signal,HOXB4 [1],"13.1 upbm affinity estimate (log intensity, higher = more binding, comparable within an allelic series)"
same,binding signal,VENTX [2],"11.7 upbm affinity estimate (log intensity, higher = more binding, comparable within an allelic series)"
same,binding signal,VENTX [3],"12.6 upbm affinity estimate (log intensity, higher = more binding, comparable within an allelic series)"
same,binding signal,VENTX [4],"11.3 upbm affinity estimate (log intensity, higher = more binding, comparable within an allelic series)"
same,binding signal,HOXA2 [5],"12.6 upbm affinity estimate (log intensity, higher = more binding, comparable within an allelic series)"
same,binding signal,HOXA4 [6],"12 upbm affinity estimate (log intensity, higher = more binding, comparable within an allelic series)"
same,binding signal,HOXB4 [7],"13.8 upbm affinity estimate (log intensity, higher = more binding, comparable within an allelic series)"
same,binding signal,HOXA2 [8],"13.1 upbm affinity estimate (log intensity, higher = more binding, comparable within an allelic series)"
same,binding signal,PAX4 [9],"11 upbm affinity estimate (log intensity, higher = more binding, comparable within an allelic series)"
same,binding signal,HOXA4 [10],"11 upbm affinity estimate (log intensity, higher = more binding, comparable within an allelic series)"
TATTAATA,binding signal,HOXB4 [1],"12.7 upbm affinity estimate (log intensity, higher = more binding, comparable within an allelic series)"
same,binding signal,HOXB9 [11],"10.1 upbm affinity estimate (log intensity, higher = more binding, comparable within an allelic series)"
same,binding signal,HOXC9 [12],"12.6 upbm affinity estimate (log intensity, higher = more binding, comparable within an allelic series)"
same,binding signal,HOXA7 [13],"11.2 upbm affinity estimate (log intensity, higher = more binding, comparable within an allelic series)"
same,binding signal,PAX4 [14],"11.7 upbm affinity estimate (log intensity, higher = more binding, comparable within an allelic series)"
same,binding signal,HOXB6 [15],"10 upbm affinity estimate (log intensity, higher = more binding, comparable within an allelic series)"
same,binding signal,HOXB4 [7],"13.3 upbm affinity estimate (log intensity, higher = more binding, comparable within an allelic series)"
same,binding signal,ALX3 [16],"8.75 upbm affinity estimate (log intensity, higher = more binding, comparable within an allelic series)"
same,binding signal,HOXD13 [17],"10.9 upbm affinity estimate (log intensity, higher = more binding, comparable within an allelic series)"
same,binding signal,PAX4 [18],"11.9 upbm affinity estimate (log intensity, higher = more binding, comparable within an allelic series)"
same,binding signal,HOXC9 [19],"12.5 upbm affinity estimate (log intensity, higher = more binding, comparable within an allelic series)"
same,binding signal,HOXD13 [20],"11.9 upbm affinity estimate (log intensity, higher = more binding, comparable within an allelic series)"
same,binding signal,PAX4 [9],"11.1 upbm affinity estimate (log intensity, higher = more binding, comparable within an allelic series)"
same,binding signal,HOXD13 [21],"12 upbm affinity estimate (log intensity, higher = more binding, comparable within an allelic series)"
same,binding signal,HOXC9 [22],"11.1 upbm affinity estimate (log intensity, higher = more binding, comparable within an allelic series)"
same,binding signal,ALX3 [23],"9.77 upbm affinity estimate (log intensity, higher = more binding, comparable within an allelic series)"
same,binding signal,HESX1,"8.46 upbm affinity estimate (log intensity, higher = more binding, comparable within an allelic series)"
same,binding signal,PAX4 [24],"11.2 upbm affinity estimate (log intensity, higher = more binding, comparable within an allelic series)"
same,binding signal,HOXA7 [25],"9.08 upbm affinity estimate (log intensity, higher = more binding, comparable within an allelic series)"
same,binding signal,ALX3 [26],"8.79 upbm affinity estimate (log intensity, higher = more binding, comparable within an allelic series)"
same,binding signal,HOXB6 [27],"11.7 upbm affinity estimate (log intensity, higher = more binding, comparable within an allelic series)"
CCGCCTAG,binding signal,HOXB4 [1],"7.58 upbm affinity estimate (log intensity, higher = more binding, comparable within an allelic series)"
same,binding signal,HOXB9 [11],"8.4 upbm affinity estimate (log intensity, higher = more binding, comparable within an allelic series)"
same,binding signal,HOXB9 [28],"8.41 upbm affinity estimate (log intensity, higher = more binding, comparable within an allelic series)"
same,binding signal,HOXB4 [7],"7.95 upbm affinity estimate (log intensity, higher = more binding, comparable within an allelic series)"
same,binding signal,HOXB9 [29],"8.38 upbm affinity estimate (log intensity, higher = more binding, comparable within an allelic series)"

# Source: publication PMC11006913
